The values that follow come from PubChem BioAssay (Tox21).

The nature of test [1]: qHTS assay for small molecules that induce genotoxicity in human embryonic kidney cells expressing luciferase-tagged ATAD5 (AID 651632). Also: nearly all actives have a fitted effect of over 15% in size. Also: potency is read from the fitted curve at half-maximal effect. An outline of the steps:
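Increased luciferase signal from ATAD5-tagged reporter cells indicates DNA-damage-driven ATAD5 induction. HEK293T cells are treated for 16 hr at 37C before detection with Amplite.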

A short description of test [2]: qHTS assay for small molecule agonists of the p53 signaling pathway - cell viability (AID 651633; calls by dose curve; also: nearly all actives have a fitted effect of over 30% in size; also: potency is read from the fitted curve at half-maximal effect;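 as to activity change, negative = cytotoxicity: p53RE-bla HCT reporter cells with a stable beta-lactamase p53 reporter; series mostly up to about 83 µM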). An outline of the steps: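 p53RE-bla cells, seeded at 4,000 per well and rested 5 h at 37 C/5% CO2, received compounds in DMSO for 16 h at 37 C. CellTiter-Glo was then added, and luminescence was read after 30 min at room temperature to gauge cytotoxicity.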
A short description of test [3]: qHTS assay for small molecules that induce genotoxicity in human embryonic kidney cells expressing luciferase-tagged ATAD5 - cell viability (AID 651634; calls by dose curve; also: nearly all actives have a fitted effect of over 25% in size). Summed up: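 Cytotoxicity counterscreen in HEK293T cells bearing an ATAD5-luciferase reporter: live-cell protease activity measured by CellTiter-Fluor fluorescence after 15.5 hr compound exposure.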
Test [4] is described as follows: qHTS assay for small molecule disruptors of the mitochondrial membrane potential - cell viability (AID 720634; calls by dose curve;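 also: human HepG2 liver cancer cells; series mostly up to about 83 µM; nearly all actives have a fitted effect of over 20% in size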). An outline of the steps:
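After overnight attachment at 37 C, HepG2 cells received compound or DMSO vehicle for 1 hr. Viability is then taken from ATP-driven luminescence following a 30 min room-temperature CellTiter-Glo step.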

Test [5] is described as follows: qHTS assay for small molecule disruptors of the mitochondrial membrane potential (AID 720635). Also: potency is read from the fitted curve at half-maximal effect. An outline of the steps: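 HepG2 cells (2,000/well) attached overnight at 37C, then took compound for 1 hr at 37C, 5% CO2. Mito-MPS dye was added for 30 min; fluorescence was read at 490/535 nm (monomers) and 540/590 nm (aggregates).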
On the technique in general: qHTS replaces the single test concentration by a dilution series.

Test [6] in a line: qHTS assay to test for compound auto fluorescence at 590 nm (red) in HepG2 cells (AID 720674). Summed up: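 Intrinsic compound fluorescence in the red window (Ex/Em 540/590 nm) is measured in attached HepG2 cells exposed for 1 hr, DMSO vehicle as baseline, benchmarked to Rose Bengal sodium.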
Test [7] can be described thus: qHTS assay to test for compound auto fluorescence at 535 nm (green) in HepG2 cells (AID 720675).
Test [8] in a line: qHTS assay to test for compound auto fluorescence at 460 nm (blue) in HEK293 cells (AID 720678). Also: potency is read from the fitted curve at half-maximal effect. Summed up: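 Auto fluorescence in the blue band was quantified as triamterene equivalency. HEK293 cells were seeded at 2,000/well, dosed after a 4-5 hr attachment, and kept overnight at 37C before the 405/460 nm reading.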
The nature of test [9]: qHTS assay to test for compound auto fluorescence at 590 nm (red) in HEK293 cells (AID 720679). Summed up: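 Autofluorescence equivalency to Rose Bengal sodium, 540/590nm, in HEK293 cells exposed overnight to 23 nL compound per well.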
Test [10] is described as follows: qHTS assay for small molecule agonists of the p53 signaling pathway (AID 651631; calls by dose curve; also: nearly all actives have a fitted effect of over 15% in size; also: potency is read from the fitted curve at half-maximal effect). An outline of the steps: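 Beta-lactamase reporter activity under p53 response elements was quantified in HCT-116 cells by FRET fluorescence, following 16 h incubation with test compounds at 37 °C and 2 h substrate development at room temperature.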

Values joined by “and” are separate entries in the source; they are usually repeats but may differ in a detail not shown here. Identical values can stand only once. Results filed as inconclusive are left out. Some compounds were tested as several samples or in several runs, with calls that do not always agree. Active and inactive are the calls of the source. Unless noted, calls follow the shape of the dose curve; as a rule, active = well fitted curve in the direction sought with a large enough effect in the repeat runs; inconclusive = weak or mixed curves; inactive = no such curve, though single readings can be large; an effect the other way counts as inactive or inconclusive.
% is scaled to controls: 0 for no effect and ±100 for the full control effect; tags tell the direction and shape of the fitted curve or compound fluorescence and quenching.

As for `Cc1ccc(C)cc1`, the Potency result in test [1], in test [2], in test [3], in test [4], in test [5] and in test [6] was “inactive” in each case. The Potency entry in test [7], in test [8] and in [9] was “inactive” in each case.
For the compound `CCCCCC(C)OC(=O)COc1ccc(Cl)c2cccnc12` (stereo not given), the Potency result in test [10], in [2], in [3], in test [4], in test [6] and in [7] was “inactive” in each case. Further, the Potency entry in test [8] and in test [9] was “inactive” in each case.
Turning to `CCCCCCCCCCCC(=O)OCC(C)OC(=O)CCCCC(=O)O` (stereo not given), the Potency entry in test [1], in [2], in test [3], in test [4], in [5] and in test [6] was “inactive” in each case. In addition, the Potency entry in test [7], in [8] and in test [9] was “inactive” in each case.
Take `Cc1cc(C)c(/C=C2\C(=O)Nc3ccccc32)[nH]1`: the Potency entry in test [1], in [3], in test [4], in [6], in [7] and in [8] was “inactive” in each case. The Potency entry in [9] is “inactive”. In addition, the Potency in [2] was 2.66 µM (active); in test [5], 10.6 µM (active).
`Cc1ccc(C(=O)O)cc1`: the Potency entry in test [10], in [2], in test [3], in test [4], in [7] and in test [8] was “inactive” throughout. In test [9], the Potency entry was “inactive”.
Turning to `OC[C@H]1O[C@H](O[C@H]2O[C@H](CO)[C@@H](O)[C@H](O)[C@H]2O)[C@H](O)[C@@H](O)[C@@H]1O`, the Potency result in test [10], in [3], in test [4], in test [7], in test [8] and in test [9] was “inactive” throughout.
In the case of `O=C(O)O`, in test [10], the activation was -6.09% [at 8.3 µM] (inactive). For the same compound, the activity change, negative = cytotoxicity in [2] was 14.5% [at 8.08 µM] (inactive); in [4], 7.92% [at 8.08 µM] (inactive). Further, in [3], the activity, negative = cytotoxicity is 16.8% [at 8.08 µM] (inactive). For the same compound, in test [6], the fluorescence, relative to Rose Bengal is -0.453% [at 3.72 µM] (inactive). For the same compound, the fluorescence, % of fluorescein control in test [7] is -0.0364% [at 3.72 µM] (inactive). In test [8], the fluorescence, % of triamterene was -0.0075% [at 3.72 µM] (inactive). The fluorescence, % of fluorescent control in [9] was 0.462% [at 3.72 µM] (inactive).
On to `O=S(=O)(O)c1ccc(Nc2nc(Nc3ccc(/C=C/c4ccc(Nc5nc(Nc6ccc(S(=O)(=O)O)cc6)nc(N(CCO)CCO)n5)cc4S(=O)(=O)O)c(S(=O)(=O)O)c3)nc(N(CCO)CCO)n2)cc1`, for which the Potency in test [10] is 41.3 µM (active); in test [8], 31.6 µM [fluorescent] (active). The Potency result in test [2], in [3], in [4], in [6], in test [7] and in [9] was “inactive” each time.
On to `C[C@H]1NCc2cc(-c3ccc4c(=O)c(C(=O)O)cn(C5CC5)c4c3OC(F)F)ccc21`, for which the Potency result in test [10], in test [2], in test [3], in test [4], in [6] and in [7] was “inactive” in each case. Also, the Potency entry in test [8] and in test [9] was “inactive” each time.
As for `CCOc1ccc2ccccc2c1C(=O)N[C@@H]1C(=O)N2[C@@H]1SC(C)(C)[C@@H]2C(=O)O`, the Potency entry in test [1], in [2], in test [3], in test [4] and in test [5] was “inactive” throughout. Besides, in test [6], the fluorescence, relative to Rose Bengal was 0.528% [at 18.6 µM] (inactive). In addition, the fluorescence, % of fluorescein control in test [7] is -0.0692% [at 18.6 µM] (inactive). Further, the fluorescence, % of triamterene in test [8] is 0.458% [at 18.6 µM] (inactive). Besides, the fluorescence, % of fluorescent control in test [9] is 0.326% [at 18.6 µM] (inactive).
Regarding `Oc1ccccc1O`, the Potency result in [1], in test [3], in [4], in test [5], in test [6] and in [7] was “inactive” in each case. Further, the Potency result in test [8] and in [9] was “inactive” in each case. Further, the Potency in [2] is 43.8 µM (active) and 30.6 µM (active).
As for `CC(C)NC[C@@H](O)COc1ccc(CC(N)=O)cc1`, the Potency result in test [1], in [2], in [3], in test [4], in test [5] and in [6] was “inactive” each time. Further, the Potency entry in test [7], in test [8] and in test [9] was “inactive” each time.
As to `CC1(C)CC(O)CC(C)(C)N1`, the Potency result in [10], in test [3], in [6], in test [7], in test [8] and in test [9] was “inactive” in each case.
Take `O=C(O)CN(CCN(CC(=O)O)CC(=O)O)CC(=O)O`: the Potency entry in test [10], in test [3], in [6], in test [7], in test [8] and in test [9] was “inactive” throughout.
Take `CC(C)OC(=O)C(O)(CC(=O)O)CC(=O)O`: the Potency entry in test [10], in [2], in [3], in [4], in [7] and in [8] was “inactive” throughout. In test [9], the Potency result is “inactive”.
As for `S=c1nccc[nH]1`, the Potency entry in test [1], in test [2], in [3], in test [4], in [5] and in test [6] was “inactive” each time. Besides, the Potency entry in [7], in [8] and in test [9] was “inactive” throughout.
`COc1cc2nc(N3CCN(C(=O)c4ccco4)CC3)nc(N)c2cc1OC`: the Potency in test [10] is 13.3 µM (active). Moreover, the Potency result in test [2], in test [4], in [5], in test [6], in test [7] and in test [8] was “inactive” each time. Also, in [9], the Potency result was “inactive”.
As to `CCCCCCCCCCOC(=O)c1ccccc1C(=O)OCCCCCCCC`, the Potency entry in test [1], in test [2], in [3], in [4], in test [5] and in [6] was “inactive” each time. The Potency result in [7], in test [8] and in [9] was “inactive” in each case.
Regarding `COc1ccc(-c2coc3cc(O)ccc3c2=O)cc1`, the Potency is 1.72 µM (active) in [1] and 10.9 µM (active) in test [5]. Moreover, the Potency entry in test [2], in [3], in test [4], in test [6], in test [7] and in test [8] was “inactive” in each case. For the same compound, the Potency entry in test [9] was “inactive”.
Take `Oc1c(I)cc(Cl)c2cccnc12`: the Potency in test [10] is 29.8 µM (active). Also, the Potency entry in [4], in test [6], in test [7], in test [8] and in [9] was “inactive” throughout.
Consider `C#CC1(O)CC[C@H]2[C@@H]3CCC4=CCCC[C@@H]4[C@H]3CC[C@@]21C` (stereo not given in full), for which the Potency result in test [1], in test [3], in test [4], in test [6], in test [7] and in test [8] was “inactive” in each case. Besides, the Potency entry in [9] was “inactive”. The Potency result in [2] was “inactive and 68.6 µM (active)”; in [5] it was 9.02 µM (active) and 17.2 µM (active).
Take `O=C1CCCCCCCCCCCCCCCO1`: the Potency result in [10], in test [2], in [4], in test [5], in test [7] and in test [8] was “inactive” in each case. Also, the Potency entry in [9] was “inactive”.
